Laboratory results as given in PubChem BioAssay AID1159580 (chemical genetic matrix, 2015).
Screen size: about 5,500 compounds; about 2,000 (36%) were called active. Roughly 18% stayed inconclusive and do not appear here. Rule as the data show it: active = normalized growth mostly below about 0.91 (no sharp cut-off); inconclusive = no clear call, values can overlap the other calls; inactive = mostly above about 0.92. The list shows a part of the results.

Assay: chemical genetic growth profiling, strain panel (AID 1159580);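 also: tested at 20 µM; growth read once vehicle control cultures reached saturation at 30 °C; 1 = growth at the plate median or of vehicle wells; lower values mean less growth of the strain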
Conditions: growth OD
[1] = S. cerevisiae deletion strains, locus YAL013W, strain DEP1, hits give low values
[2] = S. cerevisiae deletion strains, locus YBR229C, strain ROT2, hits give low values
[3] = S. cerevisiae deletion strains, locus YDL101C, strain DUN1, hits give low values
[4] = S. cerevisiae deletion strains, locus YDR150W, strain NUM1, hits give low values
[5] = S. cerevisiae deletion strains, locus YEL061C, strain CIN8, hits give low values
[6] = S. cerevisiae deletion strains, locus YGR078C, strain PAC10, hits give low values
[7] = S. cerevisiae deletion strains, locus YHR030C, strain SLT2, hits give low values
[8] = S. cerevisiae deletion strains, locus YJR043C, strain POL32, hits give low values
[9] = S. cerevisiae deletion strains, locus YJR075W, strain HOC1, hits give low values
[10] = S. cerevisiae deletion strains, locus YLR039C, strain RIC1, hits give low values
[11] = S. cerevisiae deletion strains, locus YLR262C, strain YPT6, hits give low values
[12] = S. cerevisiae deletion strains, locus YMR263W, strain SAP30, hits give low values
[13] = S. cerevisiae deletion strains, locus YMR307W, strain GAS1, hits give low values
[14] = S. cerevisiae deletion strains, locus YNL153C, strain GIM3, hits give low values
[15] = S. cerevisiae deletion strains, locus YNL322C, strain KRE1, hits give low values
[16] = S. cerevisiae deletion strains, locus YOL006C, strain TOP1, hits give low values
[17] = S. cerevisiae deletion strains, locus YPL055C, strain LGE1, hits give low values
[18] = S. cerevisiae deletion strains, locus YPL241C, strain CIN2, hits give low values

Measured: normalized growth

CCCCCCC(C)OC(=O)COc1cc(Cl)c(Cl)cc1Cl (stereo not drawn)
inactive: [1] 0.994 | S. cerevisiae deletion strains, locus YBR021W, strain FUR4, hits give low values 0.985 | [2] 1 | S. cerevisiae deletion strains, locus YCL029C, strain bik1, hits give low values 0.992 | S. cerevisiae deletion strains, locus YDL035C, strain GPR1, hits give low values 1 | S. cerevisiae deletion strains, locus YDL074C, strain BRE1, hits give low values 1 | [3] 1 | S. cerevisiae deletion strains, locus YDL134C, strain PPH21, hits give low values 1.01 | S. cerevisiae deletion strains, locus YDL185W, strain tfp1, hits give low values 0.995 | S. cerevisiae deletion strains, locus YDL192W, strain arf1, hits give low values 0.995 | S. cerevisiae deletion strains, locus YDR101C, strain arx1, hits give low values 0.993 | [4] 1 | S. cerevisiae deletion strains, locus YDR162C, strain NBP2, hits give low values 0.964 | S. cerevisiae deletion strains, locus YDR318W, strain mcm21, hits give low values 0.989 | S. cerevisiae deletion strains, locus YDR388W, hits give low values 0.992 | S. cerevisiae deletion strains, locus YDR502C, strain sam2, hits give low values 0.997 | [5] 1 | S. cerevisiae deletion strains, locus YER110C, hits give low values 0.993 | S. cerevisiae deletion strains, locus YER155C, strain BEM2, hits give low values 0.984 | S. cerevisiae deletion strains, locus YER167W, strain BCK2, hits give low values 0.995 | S. cerevisiae deletion strains, locus YGL078C, strain dbp3, hits give low values 0.985 | S. cerevisiae deletion strains, locus YGL086W, strain mad1, hits give low values 0.988 | S. cerevisiae deletion strains, locus YGL248W, strain PDE1, hits give low values 0.993 | [6] 0.995 | S. cerevisiae deletion strains, locus YGR135W, strain pre9, hits give low values 0.994 | S. cerevisiae deletion strains, locus YGR229C, strain SMI1, hits give low values 0.952 | S. cerevisiae deletion strains, locus YGR252W, strain gcn5, hits give low values 0.99 | [7] 0.978 | S. cerevisiae deletion strains, locus YHR079C, strain IRE1 (second series), hits give low values 0.986 | S. cerevisiae deletion strains, locus YHR094C, strain hxt1, hits give low values 0.983 | S. cerevisiae deletion strains, locus YHR129C, strain ARP1, hits give low values 1 | S. cerevisiae deletion strains, locus YHR200W, strain rpn10, hits give low values 0.987 | S. cerevisiae deletion strains, locus YIL066C, strain RNR3, hits give low values 0.975 | S. cerevisiae deletion strains, locus YIL073C, strain SPO22, hits give low values 0.948 | S. cerevisiae deletion strains, locus YIL125W, strain kgd1, hits give low values 0.988 | S. cerevisiae deletion strains, locus YIR030C, strain dcg1, hits give low values 0.983 | S. cerevisiae deletion strains, locus YJL095W, strain BCK1, hits give low values 0.997 | S. cerevisiae deletion strains, locus YJL134W, strain LCB3, hits give low values 1.01 | S. cerevisiae deletion strains, locus YJL168C, strain set2, hits give low values 0.988 | S. cerevisiae deletion strains, locus YJL187C, strain SWE1 (second series), hits give low values 0.997 | [8] 0.988 | [9] 1.01 | S. cerevisiae deletion strains, locus YKL009W, strain mrt4, hits give low values 1 | S. cerevisiae deletion strains, locus YKL068W, hits give low values 0.989 | S. cerevisiae deletion strains, locus YKL085W, strain MDH1 (second series), hits give low values 0.986 | S. cerevisiae deletion strains, locus YKL085W, strain MDH1, hits give low values 0.986 | S. cerevisiae deletion strains, locus YKL190W, strain CNB1, hits give low values 1 | S. cerevisiae deletion strains, locus YKR001C, strain vps1, hits give low values 0.996 | [10] 0.95 | S. cerevisiae deletion strains, locus YLR058C, strain SHM2, hits give low values 0.999 | S. cerevisiae deletion strains, locus YLR102C, strain apc9, hits give low values 0.998 | [11] 0.946 | S. cerevisiae deletion strains, locus YLR268W, strain sec22, hits give low values 0.99 | S. cerevisiae deletion strains, locus YLR330W, strain CHS5, hits give low values 1 | S. cerevisiae deletion strains, locus YLR342W, strain FKS1 (second series), hits give low values 1.05 | S. cerevisiae deletion strains, locus YLR371W, strain rom2, hits give low values 0.993 | S. cerevisiae deletion strains, locus YLR418C, strain cdc73, hits give low values 0.947 | S. cerevisiae deletion strains, locus YML016C, strain PPZ1, hits give low values 1.01 | S. cerevisiae deletion strains, locus YML032C, strain rad52, hits give low values 0.994 | S. cerevisiae deletion strains, locus YML124C, strain tub3, hits give low values 0.985 | S. cerevisiae deletion strains, locus YMR078C, strain ctf18, hits give low values 0.989 | S. cerevisiae deletion strains, locus YMR223W, strain ubp8, hits give low values 0.99 | [12] 1.01 | [13] 0.86 | S. cerevisiae deletion strains, locus YNL067W, strain RPL9B, hits give low values 0.994 | S. cerevisiae deletion strains, locus YNL128W, strain TEP1, hits give low values 0.995 | [14] 0.996 | S. cerevisiae deletion strains, locus YNL233W, strain BNI4, hits give low values 0.996 | S. cerevisiae deletion strains, locus YNL250W, strain rad50, hits give low values 0.982 | S. cerevisiae deletion strains, locus YNL271C, strain bni1, hits give low values 0.997 | S. cerevisiae deletion strains, locus YNL298W, strain CLA4, hits give low values 0.991 | S. cerevisiae deletion strains, locus YNL307C, strain MCK1, hits give low values 0.973 | [15] 1 | S. cerevisiae deletion strains, locus YNR052C, strain pop2, hits give low values 0.993 | [16] 0.963 | S. cerevisiae deletion strains, locus YOL012C, strain htz1 1.39 | S. cerevisiae deletion strains, locus YOL147C, strain pex11, hits give low values 0.984 | S. cerevisiae deletion strains, locus YOR061W, strain CKA2, hits give low values 1 | S. cerevisiae deletion strains, locus YOR069W, strain VPS5, hits give low values 1 | S. cerevisiae deletion strains, locus YOR136W, strain idh2, hits give low values 0.986 | S. cerevisiae deletion strains, locus YOR144C, strain elg1, hits give low values 0.986 | S. cerevisiae deletion strains, locus YOR184W, strain ser1, hits give low values 0.992 | S. cerevisiae deletion strains, locus YOR316C, strain cot1, hits give low values 0.994 | [17] 0.999 | [18] 0.999 | S. cerevisiae deletion strains, locus YPR119W, strain clb2, hits give low values 0.982 | S. cerevisiae deletion strains, locus YPR141C, strain kar3, hits give low values 0.997 | S. cerevisiae deletion strains, locus YPR163C, strain tif3, hits give low values 0.985 | S. cerevisiae deletion strains, locus YPR167C, strain met16, hits give low values 0.992 | S. cerevisiae deletion strains, strain wtn01, hits give low values 0.983 | S. cerevisiae strains, strain wild type, hits give low values 0.999

OC1(c2ccc(F)cc2)Cc2ccccc2C2=NCCN21 (stereo not drawn)
inactive: [1] 0.99 | [2] 0.987 | [3] 0.997 | [4] 0.932 | [5] 0.993 | [6] 0.98 | [7] 0.903 | S. cerevisiae deletion strains, locus YHR087W, strain rtc3, hits give low values 0.987 | S. cerevisiae deletion strains, locus YJL187C, strain SWE1, hits give low values 1.01 | [8] 1 | [9] 0.961 | [10] 0.975 | S. cerevisiae deletion strains, locus YLR058C, strain SHM2 (second series), hits give low values 0.983 | S. cerevisiae deletion strains, locus YLR085C, strain ARP6, hits give low values 0.954 | [11] 0.968 | S. cerevisiae deletion strains, locus YML094W, strain GIM5, hits give low values 0.982 | S. cerevisiae deletion strains, locus YMR219W, strain ESC1, hits give low values 0.998 | [12] 0.894 | [13] 0.925 | [14] 0.985 | S. cerevisiae deletion strains, locus YNL298W, strain CLA4 (second series), hits give low values 0.986 | [15] 0.992 | S. cerevisiae deletion strains, locus YNR030W, strain Alg12, hits give low values 0.98 | [16] 0.93 | [17] 0.866 | [18] 0.986 | S. cerevisiae deletion strains, locus YPR135W, strain CTF4, hits give low values 0.915
